Laboratory results: PubChem BioAssay (Tox21)
“And” between values parts separate entries of the source, which are not always exact repeats. Equal values may be shown once. Inconclusive results are not listed. Where a structure was tested more than once in an assay, its records may differ in their call. The source made the active and inactive calls. Unless noted, calls come from the whole dose curve; as a rule, active = well fitted curve in the direction sought with a large enough effect in the repeat runs; inconclusive = weak or mixed curves; inactive = no such curve, though single readings can be large; an effect the other way counts as inactive or inconclusive.

Experiments:
[1] = qHTS assay to identify small molecule antagonists of the glucocorticoid receptor (GR) signaling pathway - cell viability counter screen (AID 720693); note: nearly all actives have a fitted effect of over 55% in size
[2] = qHTS assay for identifying genotoxic compounds that show differential cytotoxicity against isogenic chicken DT40 cell lines with known DNA damage response pathways - wild type cell line (AID 743012); note: nearly all actives have a fitted effect of over 60% in size; note: potency is the fitted concentration of half-maximal effect
In short: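 CellTiter-Glo luminescence readout of viability in wild type DT40 cells after 40 h compound exposure at 37 C/5% CO2; 300 cells/well; reagent incubated 30 min at room temperature before reading.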

[3] = qHTS assay for identifying genotoxic compounds that show differential cytotoxicity against isogenic chicken DT40 cell lines with known DNA damage response pathways - Rev3 mutant cell line (AID 743014); note: nearly all actives have a fitted effect of over 55% in size; note: potency is the fitted concentration of half-maximal effect
[4] = qHTS assay for identifying genotoxic compounds that show differential cytotoxicity against isogenic chicken DT40 cell lines with known DNA damage response pathways - Rad54/Ku70 mutant cell line (AID 743015); note: nearly all actives have a fitted effect of over 60% in size; note: potency is the fitted concentration of half-maximal effect
[5] = qHTS assay to identify small molecule antagonists of the androgen receptor (AR) signaling pathway using the MDA cell line - cell viability counter screen (AID 743041; note: nearly all actives have a fitted effect of over 45% in size; note: potency is the fitted concentration of half-maximal effect)
In short: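 Viability read by CellTiter-Fluor fluorescence in the same wells as the antagonist screen, added after 15.5 h of a 16 h, 37C exposure. Human breast carcinoma MDA-kb2 AR-luc cells, compounds co-dosed with agonist R1881.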

[6] = qHTS assay to identify small molecule antagonists of the thyroid receptor (TR) signaling pathway - cell viability counter screen (AID 743064); note: nearly all actives have a fitted effect of over 50% in size; note: potency is the fitted concentration of half-maximal effect
In short: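 Viability of T3-stimulated (1 nM final) GH3.TRE-Luc cells is measured by CellTiter-Fluor fluorescence after 23.5 h compound exposure at 37 °C plus 30 min reagent incubation.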

[7] = qHTS assay to identify small molecule antagonists of the thyroid receptor (TR) signaling pathway (AID 743065); note: nearly all actives have a fitted effect of over 55% in size; note: potency is the fitted concentration of half-maximal effect
In short: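 Antagonism measured as loss of luciferase signal in GH3 cells stably carrying a TRE-luciferase reporter, co-treated with compound and T3 (1 nM final) for 23.5 h at 37 C. Viability was read in the same well by CellTiter-Fluor.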

[8] = test system: thyroid hormone receptor (rat, GH3 cells); test: qHTS assay to identify small molecule agonists of the thyroid receptor (TR) signaling pathway (AID 743066; calls by dose curve)
[9] = qHTS assay to identify small molecule antagonists of the estrogen receptor alpha (ER-alpha) signaling pathway - cell viability counter screen (AID 743074; calls by dose curve;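 note: HEK293 cells carrying ER-alpha-UAS-bla reporter stimulated with 17beta-estradiol; nearly all actives have a fitted effect of over 45% in size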)
[10] = qHTS assay to identify small molecule antagonists of the estrogen receptor alpha (ER-alpha) signaling pathway using the BG1 cell line - cell viability counter screen (AID 743081);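 note: compound given together with 17beta-estradiol as the ER stimulus; nearly all actives have a fitted effect of over 45% in size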; note: potency is the fitted concentration of half-maximal effect
Aromatase (Homo sapiens) = Aromatase (Homo sapiens) (UniProt P11511); test: qHTS assay to identify aromatase inhibitors (AID 743083); note: series mostly up to about 70 µM; nearly all actives have a fitted effect of over 55% in size
Aromatase (Homo sapiens), sequence (P11511 whole entry, looked up): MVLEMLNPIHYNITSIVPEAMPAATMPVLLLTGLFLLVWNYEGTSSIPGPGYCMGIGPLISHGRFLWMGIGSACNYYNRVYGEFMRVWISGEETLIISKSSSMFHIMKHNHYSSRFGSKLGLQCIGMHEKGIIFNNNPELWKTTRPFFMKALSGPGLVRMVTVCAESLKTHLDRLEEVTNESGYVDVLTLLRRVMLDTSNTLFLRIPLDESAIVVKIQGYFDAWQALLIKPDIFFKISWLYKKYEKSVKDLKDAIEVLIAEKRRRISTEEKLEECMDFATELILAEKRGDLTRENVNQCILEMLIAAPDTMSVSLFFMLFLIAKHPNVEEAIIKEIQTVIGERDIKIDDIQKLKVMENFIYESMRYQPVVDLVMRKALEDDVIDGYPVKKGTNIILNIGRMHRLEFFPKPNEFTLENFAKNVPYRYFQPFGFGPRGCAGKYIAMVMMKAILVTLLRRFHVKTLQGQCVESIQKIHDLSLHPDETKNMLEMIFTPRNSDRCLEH

[11] = qHTS assay to identify aromatase inhibitors - cell viability counter screen (AID 743084); note: potency is the fitted concentration of half-maximal effect
[12] = biological target: Androgen receptor (Homo sapiens) (UniProt P10275); test: qHTS assay to identify small molecule agonists of the androgen receptor (AR) signaling pathway using the MDA cell line (AID 743040; note: nearly all actives have a fitted effect of over 20% in size)
Androgen receptor (Homo sapiens), sequence (P10275 whole entry, looked up): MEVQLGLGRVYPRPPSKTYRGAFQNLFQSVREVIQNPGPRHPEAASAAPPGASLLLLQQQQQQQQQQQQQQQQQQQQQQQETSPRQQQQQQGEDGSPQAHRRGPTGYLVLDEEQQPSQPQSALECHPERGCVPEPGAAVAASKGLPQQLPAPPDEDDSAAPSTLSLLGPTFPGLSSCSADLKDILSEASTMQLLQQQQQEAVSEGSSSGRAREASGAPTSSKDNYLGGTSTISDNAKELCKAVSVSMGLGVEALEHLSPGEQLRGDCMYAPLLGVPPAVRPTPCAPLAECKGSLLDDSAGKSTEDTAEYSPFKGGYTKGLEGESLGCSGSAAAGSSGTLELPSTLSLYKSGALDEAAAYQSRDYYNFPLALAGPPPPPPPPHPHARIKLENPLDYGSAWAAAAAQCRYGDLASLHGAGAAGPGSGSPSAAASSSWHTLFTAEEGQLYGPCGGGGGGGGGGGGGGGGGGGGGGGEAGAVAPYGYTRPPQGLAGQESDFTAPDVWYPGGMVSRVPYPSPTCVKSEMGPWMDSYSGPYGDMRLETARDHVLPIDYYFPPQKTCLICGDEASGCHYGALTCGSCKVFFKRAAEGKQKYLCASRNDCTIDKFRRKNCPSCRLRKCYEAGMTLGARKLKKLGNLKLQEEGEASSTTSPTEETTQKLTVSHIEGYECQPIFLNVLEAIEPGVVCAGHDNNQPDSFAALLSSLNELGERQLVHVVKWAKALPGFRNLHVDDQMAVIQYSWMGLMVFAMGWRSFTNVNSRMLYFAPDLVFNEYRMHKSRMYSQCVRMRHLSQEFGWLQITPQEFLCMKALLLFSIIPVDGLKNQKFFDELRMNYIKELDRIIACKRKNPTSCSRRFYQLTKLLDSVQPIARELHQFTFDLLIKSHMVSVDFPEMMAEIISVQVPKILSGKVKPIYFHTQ
In short: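 Luciferase agonist assay: 16 h compound exposure at 37C without CO2 in MDA-kb2 AR-luc cells, whose MMTV promoter responds to both AR and GR. Luminescence measured after 30 min room-temperature incubation with ONE-Glo.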

[13] = biological target: Androgen receptor (Homo sapiens) (UniProt P10275); test: qHTS assay to identify small molecule antagonists of the androgen receptor (AR) signaling pathway using the MDA cell line (AID 743042; note: nearly all actives have a fitted effect of over 55% in size)
In short: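 Antagonist mode: compounds plus R1881 agonist added to MDA-kb2 AR-luc cells, incubated 16 h at 37C. Luciferase reporter luminescence quantified, with multiplexed CellTiter-Fluor readout for cell viability.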

[14] = biological target: Estrogen receptor (Homo sapiens) (UniProt P03372); test: qHTS assay to identify small molecule antagonists of the estrogen receptor alpha (ER-alpha) signaling pathway (AID 743069; active = well fitted curve in the direction sought with a large enough effect in the signal ratio in the repeat runs, not every such curve was filed as active; the % refers to the signal ratio)
Estrogen receptor (Homo sapiens), sequence (P03372 whole entry, looked up): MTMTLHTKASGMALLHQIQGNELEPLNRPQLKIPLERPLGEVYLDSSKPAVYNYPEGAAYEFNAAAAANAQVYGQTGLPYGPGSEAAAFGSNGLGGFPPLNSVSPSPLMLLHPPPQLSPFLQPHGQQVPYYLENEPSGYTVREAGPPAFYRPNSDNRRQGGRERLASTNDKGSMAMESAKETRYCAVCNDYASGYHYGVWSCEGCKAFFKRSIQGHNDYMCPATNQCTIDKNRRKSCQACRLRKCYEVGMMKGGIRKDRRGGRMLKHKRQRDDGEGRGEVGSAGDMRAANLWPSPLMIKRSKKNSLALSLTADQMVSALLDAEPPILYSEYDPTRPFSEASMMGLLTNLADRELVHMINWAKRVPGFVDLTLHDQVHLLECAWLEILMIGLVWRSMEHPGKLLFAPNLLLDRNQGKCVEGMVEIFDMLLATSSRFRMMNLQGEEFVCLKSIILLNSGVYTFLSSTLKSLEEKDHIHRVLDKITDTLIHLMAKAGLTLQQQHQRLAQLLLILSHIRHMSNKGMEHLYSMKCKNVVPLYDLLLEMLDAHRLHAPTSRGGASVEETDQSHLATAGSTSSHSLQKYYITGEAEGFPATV
In short: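 Antagonist mode: compounds in DMSO were co-added with 17beta-estradiol to ER-alpha-bla HEK293 cells (2% charcoal-stripped serum) and left 18 h at 37C. Reporter inhibition was measured as FRET fluorescence after 2 h LiveBLAzer substrate at room temperature.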

[15] = biological target: Estrogen receptor (Homo sapiens) (UniProt P03372); test: qHTS assay to identify small molecule agonists of the estrogen receptor alpha (ER-alpha) signaling pathway (AID 743075; calls by dose curve;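 note: HEK293 GripTite cells with ER-alpha and UAS-driven beta-lactamase reporter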)
[16] = biological target: Estrogen receptor (Homo sapiens) (UniProt P03372); test: qHTS assay to identify small molecule agonists of the estrogen receptor alpha (ER-alpha) signaling pathway using the BG1 cell line (AID 743079); note: nearly all actives have a fitted effect of over 20% in size
[17] = qHTS assay to identify small molecule antagonists of the estrogen receptor alpha (ER-alpha) signaling pathway using the BG1 cell line (AID 743080; calls by dose curve;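 note: BG1 cells stimulated with 17beta-estradiol alongside compound; series mostly up to about 70 µM; nearly all actives have a fitted effect of over 25% in size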)
In short: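 After 5 days in phenol-red-free 10% charcoal-stripped FBS medium, BG1-Luc-4E2 cells were seeded, left 24 h at 37 C, co-treated with compounds and 17beta-estradiol for 21.5 h, then assayed for viability and luciferase.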

[18] = qHTS assay to identify small molecule antagonists of the androgen receptor (AR) signaling pathway - cell viability counter screen (AID 743033; note: nearly all actives have a fitted effect of over 45% in size)
[19] = biological target: Androgen receptor (Homo sapiens) (UniProt P10275); test: qHTS assay to identify small molecule agonists of the androgen receptor (AR) signaling pathway (AID 743036; active = well fitted activation curve with a large enough effect in the signal ratio in the repeat runs, with a control signal flat, not every such curve was filed as active; the % refers to the signal ratio)
In short: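 Screening used 2,000 AR-bla HEK293 cells per well, treated 16 h at 37C with test compounds in DMSO alongside positive and DMSO-only controls; beta-lactamase activity was then read by LiveBLAzer B/G FRET fluorescence after 2 h at room temperature.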

Measured: Potency

CSSc1ccoc1C
active: [2] 19.2 µM | [3] 34.2 µM | [4] 19.2 µM
inactive: [1] | [5] | [6] | [7] | [8] | [9] | [10] | Aromatase (Homo sapiens) | [11]

CN1CCCN(C(c2ccccc2)c2ccc(Cl)cc2)CC1 (stereo not drawn)
active: [2] 9.44 µM | [3] 11.9 µM | [4] 18.8 µM | [6] 6.68 µM | [7] 10.6 µM | [11] 21.1 µM
not listed: [9] | [10] | [18] | [19]
inactive: all other assays above

CC[C@H]1OC(=O)[C@H](C)[C@@H](O[C@H]2C[C@@](C)(OC)[C@@H](O)[C@H](C)O2)[C@H](C)[C@@H](O[C@@H]2O[C@H](C)C[C@H](N(C)C)[C@H]2O)[C@](C)(O)C[C@@H](C)/C(=N\OCOCCOC)[C@H](C)[C@@H](O)[C@]1(C)O
inactive and 18.1 µM (active): [10]
inactive and 8.07 µM (active): [3]
inactive and 14.3 µM (active): [2] | [4]
inactive and 10.2 µM (active): [11]
not listed: [6] | [7] | [12] | [13] | [18] | [19]
inactive: all other assays above

CC(C)CC(O)CC(C)C
not listed: [5] | [12] | [13] | [19]
inactive: all other assays above

CN(C)CC/C=C1\c2ccccc2Sc2ccc(Cl)cc21
active: [2] 3.76 µM | [3] 16.8 µM | [4] 10.6 µM | [5] 27.8 µM | [6] 11.9 µM
inactive: [1] | [12] | [8] | [9] | [15] | [16] | [17] | [10]

CC(=O)OCC(C)C
inactive: [1] | [2] | [3] | [4] | [19] | [5] | [13] | [15] | [10] | Aromatase (Homo sapiens) | [11]

CCC1CCC(CCC(=O)O)C1 (stereo not drawn)
not listed: [5] | [12] | [13] | [14] | [15] | [16] | [17] | [19]
inactive: all other assays above

O=C(O)CCCc1c[nH]c2ccccc12
inactive: [1] | [2] | [3] | [4] | [5] | [6] | [8] | [9] | [10] | Aromatase (Homo sapiens) | [11]

O=C(O)CO
not listed: [12] | [13] | [18] | [19]
inactive: all other assays above

CC(C(=O)O)c1ccc(C(=O)c2cccs2)cc1 (stereo not drawn)
not listed: [12] | [13] | [14] | [15] | [16] | [17] | [18] | [19]
inactive: all other assays above

CC(C)(C)CCCCCCOC(=O)c1ccccc1C(=O)OCCCCCCC(C)(C)C
not listed: [6] | [7] | [8] | [9] | [12] | [13] | [19]
inactive: all other assays above

CC(=O)C(C)=O
not listed: [12] | [13] | [14] | [15] | [16] | [17] | [18] | [19]
inactive: all other assays above
